{
  "source": "PubChem BioAssay (NCATS)",
  "note": "Inconclusive results are not listed. The source made the active and inactive calls. Calls come from the whole dose curve; as a rule, active = well fitted inhibition curve with a large enough effect; inconclusive = small, poorly fitted or top-dose-only effect; inactive = no such curve, though single readings can be large or run the other way.",
  "data": [
    {"biological_target": "Protein phosphatase 1D (Homo sapiens) (UniProt O15297)", "sequence (O15297 whole entry, looked up)": "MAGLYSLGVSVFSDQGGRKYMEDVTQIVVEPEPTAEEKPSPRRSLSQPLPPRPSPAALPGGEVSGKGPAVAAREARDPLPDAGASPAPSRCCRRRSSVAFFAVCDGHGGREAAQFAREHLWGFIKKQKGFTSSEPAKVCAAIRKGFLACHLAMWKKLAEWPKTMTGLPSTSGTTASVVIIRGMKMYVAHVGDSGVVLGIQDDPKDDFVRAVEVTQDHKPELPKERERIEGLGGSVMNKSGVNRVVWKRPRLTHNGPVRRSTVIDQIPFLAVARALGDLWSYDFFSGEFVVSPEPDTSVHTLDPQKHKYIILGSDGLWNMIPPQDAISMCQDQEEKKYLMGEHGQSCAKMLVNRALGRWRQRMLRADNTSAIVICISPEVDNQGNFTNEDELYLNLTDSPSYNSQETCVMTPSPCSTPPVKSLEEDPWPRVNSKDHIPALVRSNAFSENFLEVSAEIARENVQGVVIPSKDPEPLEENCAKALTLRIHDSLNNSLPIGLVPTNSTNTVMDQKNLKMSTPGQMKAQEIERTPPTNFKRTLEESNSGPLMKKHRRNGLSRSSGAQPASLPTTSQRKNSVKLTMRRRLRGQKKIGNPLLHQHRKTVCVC", "test": "RapidFire Mass Spectrometry qHTS Assay for Modulators of WT P53-Induced Phosphatase 1 (WIP1) (AID 1347424)", "conditions": "WIP1 dephosphorylation of phosphopeptide, RapidFire MS; series mostly up to 63 µM", "from_the_text": "Assay Provider (PI): Nathan Coussens Ph. D.\nNational Center for Advancing Translational Sciences (NCATS), Rockville, MD\nNational Institute of Health (NIH), Bethesda, Maryland\nWT P53-Induced Phosphatase 1 (WIP1) is a member of the magnesium-dependent serine/threonine protein phosphatase (PPM) family and is induced by P53 in response to DNA damage. In several human cancers, the WIP1 protein is overexpressed, which is generally associated with a worse prognosis. Although WIP1 is an attractive therapeutic target, no potent, selective, and bioactive small-molecule modulator with favorable pharmacokinetics has been reported. Phosphatase enzymes are among the most challenging targets for small molecules because of the difficulty of achieving both modulator selectivity and bioavailability. Another major obstacle has been the availability of robust and physiologically relevant phosphatase assays that are suitable for high-throughput screening.\nHere, we describe two orthogonal biochemical WIP1 activity assays that utilize phosphopeptides from native WIP1 substrates. We optimized a RapidFire MS assay to quantify the enzymatically dephosphorylated peptide reaction product in a 384-well format. Additionally, a redshifted Rhodamine-PBP fluorescence assay was optimized in a 1,536-well format to enable real-time WIP1 activity measurements through the detection of the orthogonal reaction product, Pi. We validated these two optimized assays by quantitative high-throughput screening against the National Center for Advancing Translational Sciences (NCATS) Pharmaceutical Collection and used secondary assays to confirm and evaluate inhibitors identified in the primary screen.\nSEQUENCE No. (e.g., 1, 2, 3, etc.); […] (e.g., Cells, Incubation, Reagent, etc.); VALUE; DESCRIPTION\n1; Reagent; 50 uL; dispensed assay buffer: 0.1% formic acid in water (10 uL : 40 uL) solution in column 1\n3; Library Compounds; 63 nL; library compounds in DMSO, columns 3-24\n4; Control Compounds; 63 nL; DMSO in wells I-P, columns 1-2, GSK830371 (10 uM, final) in wells A-H, column 2\n5; Time; 1 hr; incubation\n6; Substrate; 2 uL; VEPPL-pS-QETFS (10 uM) in assay buffer, column 2-24\n7; Time; 5 min; incubation\n8; Reagent; 2 uL; 0.5% formic acid in water, columns 2-24\n9; Reagent; 38 uL; VEPPL-S-QETF*S in 0.1% formic acid, columns 2-24\n10; Detection; mass spec; RapidFire mass spectrometry\nNOTES (numbers refer to sequence above)\n1, 2, 6; dispensed reagent in White Nunc 384-well PP microplates (264573); assay buffer: 50 mM Tris-HCl pH 7.5, 30 mM MgCl2, 1 mM TCEP, 0.1 mM EGTA, 75 ug/mL BSA.\n2, 6, 8, 9; Dispensed with BioRaptr (Beckman Coulter)\n2, 6, 9; Final concentrations: 10 nM WIP1; 2 uM VEPPL-pS-QETFS; 1 uM VEFFL-S-QETF*S\n3 & 4; Kalypsys Pintool transfer (Wako USA), Tip wash sequence: water, DMSO, methanol, 20 sec vacuum dry.\n5 & 7; incubation at room temperature\n10; RapidFire mass spectrometry read using the Agilent RapidFire 360 (Clausse, 2019)\nClausse V, et al. Physiologically relevant orthogonal assay for the discovery of small-molecule modulators of WIP1 […] in high-throughput screens. J Biol Chem. 2019, 294(46): 17654-17668. doi:10.1074/jbc.RA119.010201", "values": [
      {"smiles": "C[C@]12CC[C@@H]3c4ccc(O)cc4CC[C@H]3[C@@H]1CCC2=O", "outcome": "inactive"},
      {"smiles": "CCC(=O)c1ccc(O)cc1", "outcome": "inactive"},
      {"smiles": "c1ccc(CN(CC2=NCCN2)c2ccccc2)cc1", "outcome": "inactive"},
      {"smiles": "Cc1ncc(COP(=O)(O)O)c(C=O)c1O", "outcome": "inactive"},
      {"smiles": "CC(CN(C)C)CN1c2ccccc2CCc2ccccc21", "note": "(stereo not given)", "outcome": "inactive"},
      {"smiles": "O=C(O)CC(O)C(=O)O", "note": "(stereo not given)", "outcome": "inactive"},
      {"smiles": "N[C@@H](CSSC[C@H](N)C(=O)O)C(=O)O", "activity change, negative = inhibition": "-0.373% [at 0.505 µM] (inactive)"},
      {"smiles": "NCC(=O)CCC(=O)O", "outcome": "inactive"},
      {"smiles": "Oc1cccc(O)c1", "outcome": "inactive"},
      {"smiles": "CCCCOc1cc(C(=O)OCCN(CC)CC)ccc1N", "outcome": "inactive"},
      {"smiles": "O=C(O)CN1C(=O)c2cccc3cccc(c23)C1=O", "outcome": "inactive"},
      {"smiles": "O=c1cc[nH]c(=O)[nH]1", "outcome": "inactive"},
      {"smiles": "C[C@H](NC(CCc1ccccc1)C(=O)O)C(=O)N1CCC[C@H]1C(=O)O", "note": "(stereo not given in full)", "outcome": "inactive"},
      {"smiles": "C#CCN(C)Cc1ccccc1", "outcome": "inactive"},
      {"smiles": "CC12CCC(CC1)C(C)(C)O2", "outcome": "inactive"},
      {"smiles": "C[C@](N)(Cc1ccc(O)cc1)C(=O)O", "activity change, negative = inhibition": "3.41% [at 6.17 µM] (inactive)"},
      {"smiles": "COc1cc(C)c(Cc2cnc(N)nc2N)cc1OC", "outcome": "inactive"},
      {"smiles": "CCn1cc(C(=O)O)c(=O)c2cnc(N3CCNCC3)nc21", "outcome": "inactive"},
      {"smiles": "CSc1ccc2c(c1)N(CCC1CCCCN1C)c1ccccc1S2", "note": "(stereo not given)", "outcome": "inactive"},
      {"smiles": "NCCNCCNCCNCCN", "activity change, negative = inhibition": "-9.15% [at 12.6 µM] (inactive)"},
      {"smiles": "CC1(C)S[C@@H]2[C@H](NC(=O)Cc3ccccc3)C(=O)N2[C@H]1C(=O)O", "note": "(tested in a mixture with another compound)", "outcome": "inactive"},
      {"smiles": "CC(O)CN(CCN(CC(C)O)CC(C)O)CC(C)O", "note": "(stereo not given)", "outcome": "inactive"},
      {"smiles": "Cc1ncc([N+](=O)[O-])n1CC(O)CCl", "note": "(stereo not given)", "outcome": "inactive"},
      {"smiles": "CN(C)CCC=C1c2ccccc2CCc2ccccc21", "outcome": "inactive"},
      {"smiles": "O=c1[nH]c(=O)c2[nH]c(=O)[nH]c2[nH]1", "activity change, negative = inhibition": "-6.34% [at 12.6 µM] (inactive)"},
      {"smiles": "O=c1cc[nH]c(=S)[nH]1", "outcome": "inactive"},
      {"smiles": "O=C1OC(OC(=O)c2cccnc2Nc2cccc(C(F)(F)F)c2)c2ccccc21", "note": "(stereo not given)", "outcome": "inactive"},
      {"smiles": "O=C1Nc2ccc(Cl)cc2[C@@](C#CC2CC2)(C(F)(F)F)O1", "outcome": "inactive"},
      {"smiles": "CCOC(=O)[C@H](CCc1ccccc1)N[C@@H](C)C(=O)N1C(=O)N(C)C[C@H]1C(=O)O", "outcome": "inactive"},
      {"smiles": "COCCOC(=O)C1=C(C)NC(C)=C(C(=O)OC/C=C/c2ccccc2)C1c1cccc([N+](=O)[O-])c1", "note": "(stereo not given)", "outcome": "inactive"},
      {"smiles": "CC(C)(C)NCC(O)COc1ccc(NC(=O)NC2CCCCC2)cc1", "note": "(stereo not given)", "outcome": "inactive"},
      {"smiles": "c1ccc2c(CC3=NCCN3)cccc2c1", "outcome": "inactive"},
      {"smiles": "COc1ccc2[nH]c(S(=O)Cc3ncc(C)c(OC)c3C)nc2n1", "note": "(stereo not given)", "outcome": "inactive"},
      {"smiles": "Cc1c(O)cccc1C(=O)N[C@@H](CSc1ccccc1)[C@H](O)CN1C[C@H]2CCCC[C@H]2C[C@H]1C(=O)NC(C)(C)C", "outcome": "inactive"},
      {"smiles": "Nc1ccc(S(=O)(=O)Nc2ccccc2)cc1", "outcome": "inactive"},
      {"smiles": "CCOc1ccc2ccccc2c1C(=O)N[C@@H]1C(=O)N2[C@@H]1SC(C)(C)[C@@H]2C(=O)O", "outcome": "inactive"},
      {"smiles": "CC1(C)OC(=O)NC1=O", "outcome": "inactive"},
      {"smiles": "CC1(C)[C@@H]2CC[C@@]1(C)C(=O)C2", "outcome": "inactive"},
      {"smiles": "COC(=O)[C@H]1[C@H]2C[C@@H]3c4[nH]c5cc(OC)ccc5c4CCN3C[C@H]2C[C@@H](OC(=O)COc2ccc(OC)cc2)[C@@H]1OC", "outcome": "inactive"},
      {"smiles": "CCCCCCCCCCCCCCCCCCOCC(O)CO", "note": "(stereo not given)", "outcome": "inactive"}
    ]}
  ]
}
